# Assay results: article PMC8384837, “Expanding the binding specificity for RNA recognition by a PUF domain”
# Changes are numbered by the printed parent chain.
# Experiments:
# Experiment in all cases: yeast three-hybrid, YBZ-1, SC-Leu-His + 0.5 mM 3-AT, 4 days
# Details in all cases: tags: N-Gal4 AD-HA kept; label: inside an RPR1-promoter hybrid RNA with tandem MS2 sites; ssRNA
# PUM1 PUF domain R4-PYA = PUM1 PUF domain R4-PYA (Homo sapiens, UniProt Q14671 828-1176, N971P;H972Y;Q975A)
# Method in brief: (§1)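 The interaction score is the log change in how often each variant appears, from input to selection. Frequencies came from PCR-amplified, Illumina-sequenced repeat regions of Pumilio-1 PUF domain libraries grown in strain YBZ-1 (LexA–MS2 coat fusion, HIS3 reporter) alongside matching RNA elements. Input plates were SC-Leu and selection plates were SC-Leu-His + 0.5 mM 3-AT, each for four days, and the log2 calculation used a pseudocount of 1 where a variant was absent.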
# PUM1 PUF domain R4-PWR = PUM1 PUF domain R4-PWR (Homo sapiens, UniProt Q14671 828-1176, N971P;H972W;Q975R)
# Method in brief: as §1
# PUM1 PUF domain R1-RVI = PUM1 PUF domain R1-RVI (Homo sapiens, UniProt Q14671 828-1176, S863R;R864V;Q867I)
# Method in brief: as §1
# PUM1 PUF domain R1-RSN = PUM1 PUF domain R1-RSN (Homo sapiens, UniProt Q14671 828-1176, S863R;R864S;Q867N)
# Method in brief: as §1
# PUM1 PUF domain R5-QNS = PUM1 PUF domain R5-QNS (Homo sapiens, UniProt Q14671 828-1176, C1007Q;R1008N;Q1011S)
# Method in brief: as §1
# PUM1 PUF domain R5-ERA = PUM1 PUF domain R5-ERA (Homo sapiens, UniProt Q14671 828-1176, C1007E;Q1011A)
# Method in brief: as §1
# PUM1 PUF domain R7-RPC = PUM1 PUF domain R7-RPC (Homo sapiens, UniProt Q14671 828-1176, S1079R;N1080P;E1083C)
# Method in brief: as §1
# PUM1 PUF domain R7-RGH = PUM1 PUF domain R7-RGH (Homo sapiens, UniProt Q14671 828-1176, S1079R;N1080G;E1083H)
# Method in brief: as §1
# PUM1 PUF domain R7-KHG = PUM1 PUF domain R7-KHG (Homo sapiens, UniProt Q14671 828-1176, S1079K;N1080H;E1083G)
# Method in brief: as §1
# PUM1 PUF domain R2-IFA = PUM1 PUF domain R2-IFA (Homo sapiens, UniProt Q14671 828-1176, N899I;Y900F;Q903A)
# Method in brief: as §1
# PUM1 PUF domain R6-HYR = target: T1, PUM1 PUF domain R6-HYR (Homo sapiens, UniProt Q14671 828-1176, N1043H;Q1047R)
# T1 sequence: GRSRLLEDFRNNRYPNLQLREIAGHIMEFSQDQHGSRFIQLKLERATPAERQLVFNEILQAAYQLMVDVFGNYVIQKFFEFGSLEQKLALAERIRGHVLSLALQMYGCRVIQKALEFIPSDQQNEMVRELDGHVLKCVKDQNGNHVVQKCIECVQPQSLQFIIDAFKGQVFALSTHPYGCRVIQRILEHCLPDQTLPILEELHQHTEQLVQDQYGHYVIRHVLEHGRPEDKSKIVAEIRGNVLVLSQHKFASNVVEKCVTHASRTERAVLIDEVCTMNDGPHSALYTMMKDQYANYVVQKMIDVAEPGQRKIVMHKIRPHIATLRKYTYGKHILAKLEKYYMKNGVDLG
# Method in brief: as §1
# PUM1 PUF domain R6-FWR = target: T2, PUM1 PUF domain R6-FWR (Homo sapiens, UniProt Q14671 828-1176, N1043F;Y1044W;Q1047R)
# T2 sequence: T1 sequence with H216F, Y217W
# Method in brief: as §1
# PUM1 PUF domain R8-RRG = PUM1 PUF domain R8-RRG (Homo sapiens, UniProt Q14671 828-1176, N1122R;Y1123R;Q1126G)
# Method in brief: as §1
# PUM1 PUF domain R3-TRL = PUM1 PUF domain R3-TRL (Homo sapiens, UniProt Q14671 828-1176, C935T;Q939L)
# Method in brief: as §1
# PUM1 PUF domain R5-DWE = PUM1 PUF domain R5-DWE (Homo sapiens, UniProt Q14671 828-1176, C1007D;R1008W;Q1011E)
# Method in brief: as §1
# PUM1 PUF domain R3-GRS = PUM1 PUF domain R3-GRS (Homo sapiens, UniProt Q14671 828-1176, C935G;Q939S)
# Method in brief: as §1
# PUM1 PUF domain R3-SSK = PUM1 PUF domain R3-SSK (Homo sapiens, UniProt Q14671 828-1176, C935S;R936S;Q939K)
# Method in brief: as §1
# PUM1 PUF domain R3-HRS = PUM1 PUF domain R3-HRS (Homo sapiens, UniProt Q14671 828-1176, C935H;Q939S)
# Method in brief: as §1
# PUM1 PUF domain R3-QFR = PUM1 PUF domain R3-QFR (Homo sapiens, UniProt Q14671 828-1176, C935Q;R936F;Q939R)
# Method in brief: as §1
# PUM1 PUF domain R8-NWK = PUM1 PUF domain R8-NWK (Homo sapiens, UniProt Q14671 828-1176, Y1123W;Q1126K)
# Method in brief: as §1
sequence,measurement,setting,value
GGCUAGAACUAGUGGAUCCCCCGGCGCCCGGCGGCUCGAGCCCGGGUAAGUGUACAUAGUCUGCAUGCCGCCGGGCGCCAUGCCUGCAGGUCGACUCUAGAAAACAUG,binding signal,PUM1 PUF domain R4-PYA,5.06 log2 enrichment (interaction score)
same,binding signal,PUM1 PUF domain R4-PWR,5.54 log2 enrichment (interaction score)
GGCUAGAACUAGUGGAUCCCCCGGCGCCCGGCGGCUCGAGCCCGGGUAAGUGUAAAUUGUCUGCAUGCCGCCGGGCGCCAUGCCUGCAGGUCGACUCUAGAAAACAUG,binding signal,PUM1 PUF domain R1-RVI,2.56 log2 enrichment (interaction score)
same,binding signal,PUM1 PUF domain R1-RSN,4.41 log2 enrichment (interaction score)
GGCUAGAACUAGUGGAUCCCCCGGCGCCCGGCGGCUCGAGCCCGGGUAAGUGUUAAUAGUCUGCAUGCCGCCGGGCGCCAUGCCUGCAGGUCGACUCUAGAAAACAUG,binding signal,PUM1 PUF domain R5-QNS,3.13 log2 enrichment (interaction score)
same,binding signal,PUM1 PUF domain R5-ERA,1.72 log2 enrichment (interaction score)
GGCUAGAACUAGUGGAUCCCCCGGCGCCCGGCGGCUCGAGCCCGGGUAAGUUUAAAUAGUCUGCAUGCCGCCGGGCGCCAUGCCUGCAGGUCGACUCUAGAAAACAUG,binding signal,PUM1 PUF domain R7-RPC,3.97 log2 enrichment (interaction score)
same,binding signal,PUM1 PUF domain R7-RGH,3.07 log2 enrichment (interaction score)
GGCUAGAACUAGUGGAUCCCCCGGCGCCCGGCGGCUCGAGCCCGGGUAAGUAUAAAUAGUCUGCAUGCCGCCGGGCGCCAUGCCUGCAGGUCGACUCUAGAAAACAUG,binding signal,PUM1 PUF domain R7-KHG,2.59 log2 enrichment (interaction score)
GGCUAGAACUAGUGGAUCCCCCGGCGCCCGGCGGCUCGAGCCCGGGUAAGUCUAAAUAGUCUGCAUGCCGCCGGGCGCCAUGCCUGCAGGUCGACUCUAGAAAACAUG,binding signal,PUM1 PUF domain R7-RPC,0.8 log2 enrichment (interaction score)
same,binding signal,PUM1 PUF domain R7-RGH,1.99 log2 enrichment (interaction score)
GGCUAGAACUAGUGGAUCCCCCGGCGCCCGGCGGCUCGAGCCCGGGUAAGUGUAAAAAGUCUGCAUGCCGCCGGGCGCCAUGCCUGCAGGUCGACUCUAGAAAACAUG,binding signal,PUM1 PUF domain R2-IFA,4.76 log2 enrichment (interaction score)
GGCUAGAACUAGUGGAUCCCCCGGCGCCCGGCGGCUCGAGCCCGGGUAAGUGUAAAUAGUCUGCAUGCCGCCGGGCGCCAUGCCUGCAGGUCGACUCUAGAAAACAUG,binding signal,PUM1 PUF domain R6-HYR,5.76 log2 enrichment (interaction score)
same,binding signal,PUM1 PUF domain R6-FWR,5.25 log2 enrichment (interaction score)
same,binding signal,PUM1 PUF domain R8-RRG,1.3 log2 enrichment (interaction score)
same,binding signal,PUM1 PUF domain R3-TRL,2.97 log2 enrichment (interaction score)
same,binding signal,PUM1 PUF domain R5-ERA,3.08 log2 enrichment (interaction score)
same,binding signal,PUM1 PUF domain R5-DWE,3.79 log2 enrichment (interaction score)
same,binding signal,PUM1 PUF domain R3-GRS,2.84 log2 enrichment (interaction score)
same,binding signal,PUM1 PUF domain R4-PYA,4.99 log2 enrichment (interaction score)
same,binding signal,PUM1 PUF domain R4-PWR,1.17 log2 enrichment (interaction score)
GGCUAGAACUAGUGGAUCCCCCGGCGCCCGGCGGCUCGAGCCCGGGUAAGUGUGAAUAGUCUGCAUGCCGCCGGGCGCCAUGCCUGCAGGUCGACUCUAGAAAACAUG,binding signal,PUM1 PUF domain R5-ERA,2.24 log2 enrichment (interaction score)
GGCUAGAACUAGUGGAUCCCCCGGCGCCCGGCGGCUCGAGCCCGGGUAAGUGAAAAUAGUCUGCAUGCCGCCGGGCGCCAUGCCUGCAGGUCGACUCUAGAAAACAUG,binding signal,PUM1 PUF domain R6-FWR,4.17 log2 enrichment (interaction score)
GGCUAGAACUAGUGGAUCCCCCGGCGCCCGGCGGCUCGAGCCCGGGUAAGUGUAAAUCGUCUGCAUGCCGCCGGGCGCCAUGCCUGCAGGUCGACUCUAGAAAACAUG,binding signal,PUM1 PUF domain R1-RVI,2.84 log2 enrichment (interaction score)
same,binding signal,PUM1 PUF domain R1-RSN,5.16 log2 enrichment (interaction score)
GGCUAGAACUAGUGGAUCCCCCGGCGCCCGGCGGCUCGAGCCCGGGUAAGUGUAAUUAGUCUGCAUGCCGCCGGGCGCCAUGCCUGCAGGUCGACUCUAGAAAACAUG,binding signal,PUM1 PUF domain R3-SSK,2.9 log2 enrichment (interaction score)
same,binding signal,PUM1 PUF domain R3-TRL,0.95 log2 enrichment (interaction score)
same,binding signal,PUM1 PUF domain R3-GRS,1.26 log2 enrichment (interaction score)
GGCUAGAACUAGUGGAUCCCCCGGCGCCCGGCGGCUCGAGCCCGGGUAAGUGUAAGUAGUCUGCAUGCCGCCGGGCGCCAUGCCUGCAGGUCGACUCUAGAAAACAUG,binding signal,PUM1 PUF domain R3-SSK,2.38 log2 enrichment (interaction score)
same,binding signal,PUM1 PUF domain R3-GRS,1.73 log2 enrichment (interaction score)
same,binding signal,PUM1 PUF domain R3-HRS,2.22 log2 enrichment (interaction score)
GGCUAGAACUAGUGGAUCCCCCGGCGCCCGGCGGCUCGAGCCCGGGUAAGUGUCAAUAGUCUGCAUGCCGCCGGGCGCCAUGCCUGCAGGUCGACUCUAGAAAACAUG,binding signal,PUM1 PUF domain R5-ERA,0.84 log2 enrichment (interaction score)
GGCUAGAACUAGUGGAUCCCCCGGCGCCCGGCGGCUCGAGCCCGGGUAAGUGUAAAUGGUCUGCAUGCCGCCGGGCGCCAUGCCUGCAGGUCGACUCUAGAAAACAUG,binding signal,PUM1 PUF domain R1-RSN,2.27 log2 enrichment (interaction score)
GGCUAGAACUAGUGGAUCCCCCGGCGCCCGGCGGCUCGAGCCCGGGUAAGUGUAACUAGUCUGCAUGCCGCCGGGCGCCAUGCCUGCAGGUCGACUCUAGAAAACAUG,binding signal,PUM1 PUF domain R3-QFR,7.11 log2 enrichment (interaction score)
GGCUAGAACUAGUGGAUCCCCCGGCGCCCGGCGGCUCGAGCCCGGGUAAGCGUAAAUAGUCUGCAUGCCGCCGGGCGCCAUGCCUGCAGGUCGACUCUAGAAAACAUG,binding signal,PUM1 PUF domain R8-RRG,2.76 log2 enrichment (interaction score)
same,binding signal,PUM1 PUF domain R8-NWK,4.45 log2 enrichment (interaction score)
